In ChEMBL document CHEMBL2218924, “A broad activity screen in support of a chemogenomic map for kinase signalling research and drug discovery” (Biochem J, 2013):

Experiments:
[1] = target: T1, Phosphorylase b kinase gamma catalytic chain, liver/testis isoform (Homo sapiens) (UniProt P15735); details: at 1 µM
T1 sequence (whole entry): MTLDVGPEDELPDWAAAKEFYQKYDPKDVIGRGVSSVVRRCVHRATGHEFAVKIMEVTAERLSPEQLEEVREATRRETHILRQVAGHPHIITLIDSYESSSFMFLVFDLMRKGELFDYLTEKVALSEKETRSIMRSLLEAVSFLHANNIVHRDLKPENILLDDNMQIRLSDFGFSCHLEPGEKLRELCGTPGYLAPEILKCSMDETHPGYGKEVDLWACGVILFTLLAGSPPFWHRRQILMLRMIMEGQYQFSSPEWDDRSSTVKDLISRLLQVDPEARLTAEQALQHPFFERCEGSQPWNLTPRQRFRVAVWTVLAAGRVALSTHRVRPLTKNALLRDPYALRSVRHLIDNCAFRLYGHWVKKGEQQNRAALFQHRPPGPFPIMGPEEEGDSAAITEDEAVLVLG

[2] = target: T1, Phosphorylase b kinase gamma catalytic chain, liver/testis isoform (Homo sapiens); details: at 10 µM
[3] = target: Serine/threonine-protein kinase pim-1 (Homo sapiens) (UniProt P11309); details: at 1 µM
Sequence of Serine/threonine-protein kinase pim-1 (Homo sapiens) (P11309 whole entry, looked up): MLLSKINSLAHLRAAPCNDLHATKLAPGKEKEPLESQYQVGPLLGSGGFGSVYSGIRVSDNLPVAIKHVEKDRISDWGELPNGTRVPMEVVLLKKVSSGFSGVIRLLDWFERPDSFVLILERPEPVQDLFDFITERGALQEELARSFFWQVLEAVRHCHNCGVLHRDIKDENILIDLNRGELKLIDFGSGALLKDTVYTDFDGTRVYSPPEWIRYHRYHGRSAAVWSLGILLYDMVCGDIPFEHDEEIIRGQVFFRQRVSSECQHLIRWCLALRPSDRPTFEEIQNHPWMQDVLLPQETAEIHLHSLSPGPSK

[4] = target: Serine/threonine-protein kinase pim-1 (Homo sapiens) (UniProt P11309); details: at 10 µM
[5] = target: Serine/threonine-protein kinase pim-2 (Homo sapiens) (UniProt Q9P1W9); details: at 1 µM
Sequence of Serine/threonine-protein kinase pim-2 (Homo sapiens) (Q9P1W9 whole entry, looked up): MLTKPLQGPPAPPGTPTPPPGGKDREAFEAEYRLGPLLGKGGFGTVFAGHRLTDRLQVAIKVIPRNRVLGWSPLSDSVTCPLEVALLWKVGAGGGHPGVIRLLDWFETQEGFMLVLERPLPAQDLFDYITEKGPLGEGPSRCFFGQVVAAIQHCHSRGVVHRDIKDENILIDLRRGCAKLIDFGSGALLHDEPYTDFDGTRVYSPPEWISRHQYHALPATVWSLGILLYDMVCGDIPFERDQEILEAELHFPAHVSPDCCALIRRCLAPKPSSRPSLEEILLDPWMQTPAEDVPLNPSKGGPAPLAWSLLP

[6] = target: Serine/threonine-protein kinase pim-2 (Homo sapiens) (UniProt Q9P1W9); details: at 10 µM
[7] = target: Serine/threonine-protein kinase pim-3 (Homo sapiens) (UniProt Q86V86); details: at 1 µM
[8] = target: Serine/threonine-protein kinase pim-3 (Homo sapiens) (UniProt Q86V86); details: at 10 µM
[9] = target: Protein-tyrosine kinase 2-beta (Homo sapiens) (UniProt Q14289); details: at 1 µM
Sequence of Protein-tyrosine kinase 2-beta (Homo sapiens) (Q14289 whole entry, looked up): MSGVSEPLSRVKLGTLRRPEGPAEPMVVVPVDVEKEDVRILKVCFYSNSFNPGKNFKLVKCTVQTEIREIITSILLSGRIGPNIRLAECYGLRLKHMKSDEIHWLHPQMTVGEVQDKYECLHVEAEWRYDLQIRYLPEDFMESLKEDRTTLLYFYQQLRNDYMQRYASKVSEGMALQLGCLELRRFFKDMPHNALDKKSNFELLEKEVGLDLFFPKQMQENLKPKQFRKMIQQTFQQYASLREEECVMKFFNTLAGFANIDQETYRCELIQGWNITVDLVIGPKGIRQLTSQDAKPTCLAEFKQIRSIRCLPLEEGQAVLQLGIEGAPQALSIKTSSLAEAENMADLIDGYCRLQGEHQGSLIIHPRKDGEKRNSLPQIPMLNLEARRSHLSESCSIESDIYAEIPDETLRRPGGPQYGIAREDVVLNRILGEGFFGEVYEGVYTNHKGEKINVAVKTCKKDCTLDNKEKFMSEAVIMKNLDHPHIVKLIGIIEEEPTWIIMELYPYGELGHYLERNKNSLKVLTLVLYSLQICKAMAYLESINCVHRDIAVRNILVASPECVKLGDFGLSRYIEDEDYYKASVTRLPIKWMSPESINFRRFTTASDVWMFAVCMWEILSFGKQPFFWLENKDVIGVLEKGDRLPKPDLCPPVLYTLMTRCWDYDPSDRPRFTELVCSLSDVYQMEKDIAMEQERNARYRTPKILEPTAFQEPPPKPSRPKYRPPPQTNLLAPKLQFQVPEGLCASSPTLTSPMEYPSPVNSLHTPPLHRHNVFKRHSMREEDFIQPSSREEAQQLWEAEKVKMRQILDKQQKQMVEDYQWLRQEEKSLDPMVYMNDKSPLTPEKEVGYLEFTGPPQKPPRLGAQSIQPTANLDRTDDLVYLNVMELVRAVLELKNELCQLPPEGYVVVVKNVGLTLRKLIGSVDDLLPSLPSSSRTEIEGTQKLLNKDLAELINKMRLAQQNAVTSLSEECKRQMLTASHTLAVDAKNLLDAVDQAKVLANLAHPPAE

[10] = target: Protein-tyrosine kinase 2-beta (Homo sapiens) (UniProt Q14289); details: at 10 µM
[11] = target: Receptor-interacting serine/threonine-protein kinase 2 (Homo sapiens) (UniProt O43353); details: at 1 µM
Sequence of Receptor-interacting serine/threonine-protein kinase 2 (Homo sapiens) (O43353 whole entry): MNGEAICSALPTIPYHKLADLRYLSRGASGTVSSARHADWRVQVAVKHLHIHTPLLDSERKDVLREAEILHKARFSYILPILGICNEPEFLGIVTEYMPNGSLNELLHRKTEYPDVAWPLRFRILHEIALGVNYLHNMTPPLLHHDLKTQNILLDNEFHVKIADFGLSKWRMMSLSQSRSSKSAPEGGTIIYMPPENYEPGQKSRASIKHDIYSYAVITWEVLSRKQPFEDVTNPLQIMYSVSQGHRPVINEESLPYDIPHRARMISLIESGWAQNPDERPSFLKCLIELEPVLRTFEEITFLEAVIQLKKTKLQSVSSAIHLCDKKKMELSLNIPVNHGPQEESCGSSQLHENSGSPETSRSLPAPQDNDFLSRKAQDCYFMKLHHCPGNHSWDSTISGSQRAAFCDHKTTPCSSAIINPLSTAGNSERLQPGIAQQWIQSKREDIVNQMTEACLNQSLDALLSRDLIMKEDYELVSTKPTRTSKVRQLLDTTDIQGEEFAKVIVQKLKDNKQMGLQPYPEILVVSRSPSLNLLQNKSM

[12] = target: Receptor-interacting serine/threonine-protein kinase 2 (Homo sapiens) (UniProt O43353); details: at 10 µM
[13] = target: Rho-associated protein kinase 1 (Homo sapiens) (UniProt Q13464); details: at 1 µM
Sequence of Rho-associated protein kinase 1 (Homo sapiens) (Q13464 2-1354 limits assumed): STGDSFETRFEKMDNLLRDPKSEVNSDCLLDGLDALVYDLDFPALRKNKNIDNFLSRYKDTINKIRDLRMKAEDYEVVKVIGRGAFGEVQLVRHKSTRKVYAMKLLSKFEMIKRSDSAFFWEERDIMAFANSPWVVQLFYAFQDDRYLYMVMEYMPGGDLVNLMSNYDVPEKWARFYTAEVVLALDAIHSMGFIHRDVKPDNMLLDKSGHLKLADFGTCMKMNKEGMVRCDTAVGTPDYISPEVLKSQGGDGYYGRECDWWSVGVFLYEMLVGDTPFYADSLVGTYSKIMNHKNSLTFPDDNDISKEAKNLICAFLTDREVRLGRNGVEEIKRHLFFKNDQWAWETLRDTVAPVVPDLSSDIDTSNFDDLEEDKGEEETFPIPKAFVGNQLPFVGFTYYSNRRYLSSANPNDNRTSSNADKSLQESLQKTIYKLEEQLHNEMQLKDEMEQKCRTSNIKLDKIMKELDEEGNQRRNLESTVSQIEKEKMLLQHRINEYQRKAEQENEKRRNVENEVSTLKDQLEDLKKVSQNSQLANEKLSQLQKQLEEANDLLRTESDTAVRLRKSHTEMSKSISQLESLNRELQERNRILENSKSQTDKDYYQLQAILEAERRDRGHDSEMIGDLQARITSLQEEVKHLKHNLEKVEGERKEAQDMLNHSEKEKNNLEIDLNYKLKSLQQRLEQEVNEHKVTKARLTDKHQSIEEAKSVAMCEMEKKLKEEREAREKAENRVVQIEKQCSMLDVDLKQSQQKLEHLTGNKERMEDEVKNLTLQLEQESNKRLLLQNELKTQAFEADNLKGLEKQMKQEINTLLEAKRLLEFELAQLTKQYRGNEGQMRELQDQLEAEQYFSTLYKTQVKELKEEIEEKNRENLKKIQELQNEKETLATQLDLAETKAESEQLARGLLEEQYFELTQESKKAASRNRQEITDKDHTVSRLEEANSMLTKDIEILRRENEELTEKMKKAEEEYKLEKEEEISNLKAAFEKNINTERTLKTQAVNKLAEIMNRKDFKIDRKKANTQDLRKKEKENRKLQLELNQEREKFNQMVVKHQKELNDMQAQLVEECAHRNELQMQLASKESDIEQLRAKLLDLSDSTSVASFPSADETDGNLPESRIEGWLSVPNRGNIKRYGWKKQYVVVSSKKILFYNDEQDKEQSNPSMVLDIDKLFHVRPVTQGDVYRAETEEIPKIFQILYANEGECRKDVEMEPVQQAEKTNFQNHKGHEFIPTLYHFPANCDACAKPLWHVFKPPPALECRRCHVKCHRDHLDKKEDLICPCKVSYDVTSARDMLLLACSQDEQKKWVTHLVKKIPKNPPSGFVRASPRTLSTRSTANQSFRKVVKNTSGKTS

[14] = target: Rho-associated protein kinase 1 (Homo sapiens) (UniProt Q13464); details: at 10 µM
[15] = target: Serine/threonine-protein kinase PLK1 (Homo sapiens) (UniProt P53350); details: at 1 µM
[16] = target: Serine/threonine-protein kinase PLK1 (Homo sapiens) (UniProt P53350); details: at 10 µM
[17] = target: Serine/threonine-protein kinase PLK3 (Homo sapiens) (UniProt Q9H4B4); details: at 1 µM
Sequence of Serine/threonine-protein kinase PLK3 (Homo sapiens) (Q9H4B4 whole entry, looked up): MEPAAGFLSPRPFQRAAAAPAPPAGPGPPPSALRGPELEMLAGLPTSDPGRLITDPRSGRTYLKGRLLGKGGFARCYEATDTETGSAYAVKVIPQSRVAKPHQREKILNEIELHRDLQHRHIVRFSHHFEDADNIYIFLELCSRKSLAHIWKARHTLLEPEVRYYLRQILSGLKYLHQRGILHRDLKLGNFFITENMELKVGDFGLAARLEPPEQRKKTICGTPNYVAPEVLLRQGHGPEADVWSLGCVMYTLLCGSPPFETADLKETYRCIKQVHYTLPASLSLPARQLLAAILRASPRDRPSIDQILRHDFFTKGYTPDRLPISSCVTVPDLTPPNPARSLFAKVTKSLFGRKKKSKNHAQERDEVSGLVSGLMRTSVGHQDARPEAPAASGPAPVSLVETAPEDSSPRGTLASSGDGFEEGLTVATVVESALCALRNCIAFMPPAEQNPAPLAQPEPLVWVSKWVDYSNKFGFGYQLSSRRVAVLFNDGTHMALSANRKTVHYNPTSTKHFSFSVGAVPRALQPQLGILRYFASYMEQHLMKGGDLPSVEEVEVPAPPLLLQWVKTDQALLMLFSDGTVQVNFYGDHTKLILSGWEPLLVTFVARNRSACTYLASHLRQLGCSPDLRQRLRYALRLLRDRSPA

[18] = target: Serine/threonine-protein kinase PLK3 (Homo sapiens) (UniProt Q9H4B4); details: at 10 µM
[19] = target: T2, cAMP-dependent protein kinase catalytic subunit PRKX (Homo sapiens) (UniProt P51817); details: at 1 µM
T2 sequence (whole entry): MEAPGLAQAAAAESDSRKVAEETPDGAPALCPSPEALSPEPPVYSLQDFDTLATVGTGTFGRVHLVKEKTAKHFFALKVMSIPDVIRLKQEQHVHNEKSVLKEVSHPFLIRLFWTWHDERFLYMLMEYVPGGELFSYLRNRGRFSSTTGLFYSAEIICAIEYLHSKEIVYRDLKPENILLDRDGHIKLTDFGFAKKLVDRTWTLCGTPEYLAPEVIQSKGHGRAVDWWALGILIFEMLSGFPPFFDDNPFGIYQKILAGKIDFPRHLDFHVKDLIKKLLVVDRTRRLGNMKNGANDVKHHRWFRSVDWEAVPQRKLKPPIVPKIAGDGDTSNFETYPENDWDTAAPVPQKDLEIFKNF

[20] = target: T2, cAMP-dependent protein kinase catalytic subunit PRKX (Homo sapiens); details: at 10 µM

Structure (SMILES) | residual activity [1] [%] | residual activity [2] [%] | residual activity [3] [%] | residual activity [4] [%] | residual activity [5] [%] | residual activity [6] [%] | residual activity [7] [%] | residual activity [8] [%] | residual activity [9] [%] | residual activity [10] [%] | residual activity [11] [%] | residual activity [12] [%] | residual activity [13] [%] | residual activity [14] [%] | residual activity [15] [%] | residual activity [16] [%] | residual activity [17] | residual activity [18] [%] | residual activity [19] [%] | residual activity [20] [%]
Nc1nc(Nc2ccc(S(N)(=O)=O)cc2)nn1C(=O)c1c(F)cccc1F | 100 | 107 | 71 | 52 | 99 | 73 | 99 | 102 | 55 | 14 | 62 | 41 | 65 | 16 |  |  |  |  |  | 
O=c1cc(N2CCOCC2)oc2c1ccc1ccccc12 | 90 | 89 | 55 | 13 | 87 | 45 | 92 | 55 | 130 | 100 | 86 | 83 |  |  | 56 | 11 | 99% (inactive) | 68 | 97 | 96
Cn1sc(=O)n(Cc2ccccc2)c1=O | 90 | 98 |  | 95 |  | 143 | 80 | 85 |  |  | 92 | 86 |  |  | 69 | 70 |  | 89 | 76 | 87
CC(C)(C)c1nc2c3ccc(F)cc3c3c(=O)[nH]ccc3c2[nH]1 | 41 | 24 |  |  |  |  |  |  |  |  | 18 | 20 |  |  |  |  | 55% (inactive) | 64 |  | 
O=C1Nc2ccccc2/C1=C\c1c(Cl)[nH]c2ccccc12 | 87 | 87 |  | 26 | 73 | 16 |  |  |  | 65 | 84 | 60 | 121 |  | 86 | 75 |  |  | 125 | 79
Nc1nccc(-c2c(-c3ccc(F)cc3)ncn2C2CCNCC2)n1 | 125 | 114 | 75 | 26 | 120 |  |  |  |  |  | 43 | 16 | 128 | 121 |  |  |  |  |  | 
O=C1Cc2c([nH]c3ccc(Br)cc23)-c2ccccc2N1 | 120 | 89 | 75 | 56 | 100 | 79 | 83 | 79 | 89 | 58 | 49 | 22 |  |  | 76 | 75 | 95% (inactive) | 83 |  | 
CC(C)[C@H](CO)Nc1nc(Nc2cc(N)cc(Cl)c2)c2ncn(C(C)C)c2n1 | 119 | 97 | 95 | 86 |  |  |  |  | 59 | 7 | 85 | 77 |  | 84 | 50 | 9 | 99% (inactive) | 77 |  | 88
CC(C)(C)n1nc(Cc2cccc3ccccc23)c2c(N)ncnc21 | 98 | 109 | 77 | 106 | 114 |  | 96 | 95 | 89 | 29 | 27 | 17 | 114 | 125 | 99 | 75 | 94% (inactive) | 97 | 98 | 75
COc1cc2nccc(Oc3ccc(NC(=S)NC(=O)c4ccccc4C)cc3)c2cc1OC | 61 | 45 | 102 | 99 | 97 |  | 89 | 87 | 82 | 60 | 51 | 34 |  |  | 83 | 65 | 80% (inactive) | 89 | 68 | 52
Nc1ncnc2[nH]nc(Nc3ccc(F)cc3)c12 | 102 | 99 | 115 | 53 | 133 | 99 |  | 69 | 101 | 79 | 46 | 21 | 128 | 101 |  | 77 | 103% (inactive) | 94 |  | 21
COc1ccc(CNC(=O)Nc2ncc([N+](=O)[O-])s2)cc1 | 122 | 107 | 116 | 109 | 134 | 135 |  |  | 72 | 77 | 79 | 81 |  |  | 64 | 76 |  |  | 55 | 59
O=C(c1ccccc1)c1ccc(N2CCOCC2)cc1O | 84 | 113 | 76 | 81 |  |  |  |  | 130 |  | 99 | 87 |  | 121 | 93 | 75 | 91% (inactive) | 88 | 86 | 94
O=C(CCCc1ccc(-c2ccccc2F)cc1)Nc1ccc(O)cc1 | 109 | 112 | 100 | 97 |  | 139 | 96 | 97 | 105 | 104 | 94 | 95 | 107 | 100 | 93 | 103 | 99% (inactive) | 98 | 100 | 101
NC(=O)Nc1sc(-c2ccc(F)cc2)cc1C(N)=O | 105 | 69 | 95 | 43 | 93 | 60 |  |  | 56 | 10 | 67 | 29 |  | 101 |  |  | 88% (inactive) | 81 | 85 | 55
O=C1Nc2ccc(Cl)cc2/C1=C/c1cc(Cl)c(O)c(Cl)c1 | 94 | 83 | 24 | 5 | 17 | 3 | 77 | 30 | 96 | 28 | 32 | 25 |  | 121 | 83 | 62 | 94% (inactive) | 95 | 59 | 63
O=C1NC(=O)c2c1c1c3ccccc3[nH]c1n1cncc21 | 95 | 70 | 6 | 2 | 5 | 0 | 14 | 17 | 32 | 19 | 79 | 72 |  | 96 | 62 | 60 | 55% (inactive) | 31 | 80 | 75
Nc1ncnc2c1cnn2-c1ccccc1 | 97 | 90 |  | 126 |  | 94 | 101 | 97 |  | 97 | 93 | 67 |  |  | 100 | 86 | 93% (inactive) | 95 | 94 | 91
CN(C)S(=O)(=O)c1ccc2c(c1)/C(=C/c1cc3c([nH]1)CCCC3)C(=O)N2 | 48 | 46 |  | 86 | 123 | 121 | 93 | 94 |  |  |  |  | 132 | 100 | 96 | 95 |  |  | 95 | 91
CCCC(=O)Oc1ccc2[nH]c(C(=O)c3cc4ccccc4[nH]3)cc2c1 | 95 | 96 | 101 | 121 |  | 98 | 93 | 96 | 122 | 85 | 91 | 89 | 103 | 128 | 86 | 58 | 93% (inactive) | 85 | 88 | 92
COc1cc2ncnc(Nc3cccc(Cl)c3)c2cc1OC | 104 | 107 | 62 | 48 | 121 |  | 112 | 101 | 117 | 76 | 26 | 16 |  |  | 112 |  | 83% (inactive) |  | 122 | 
CCCCc1c(-c2ccc(OC)cc2)[nH]c2nccnc12 | 113 | 109 | 109 | 88 | 112 | 104 | 104 | 113 | 54 | 32 | 67 | 82 | 117 | 102 | 81 |  |  |  | 84 | 101
CCOC(=O)c1c(C)[nH]c(/C=C2\C(=O)Nc3ccccc32)c1C | 87 | 92 | 72 |  |  |  |  |  | 80 | 45 | 96 | 99 |  |  |  | 74 | 86% (inactive) | 88 |  | 
NCCNc1ncc(C(N)=O)c(Nc2cccc(C(F)(F)F)c2)n1 | 64 | 22 | 82 | 38 |  | 60 |  |  | 27 | 3 |  |  | 104 | 103 | 100 | 73 |  |  |  | 
NC(=O)c1ccc(-c2nc(-c3ccc4c(c3)OCCO4)c(-c3ccccn3)[nH]2)cc1 | 90 | 93 |  |  |  |  | 96 | 97 |  |  | 55 | 18 | 118 | 90 | 81 | 71 |  |  | 82 | 86
Cn1c2ccccc2c2c3c(c4c5ccccc5n(CCC#N)c4c21)CNC3=O | 1 | 2 | 18 | 22 | 25 | 40 | 58 |  | 4 | 4 |  |  | 98 | 97 |  | 66 |  |  | 19 | 20
CCN(CC)CCNC(=O)c1c(C)[nH]c(/C=C2\C(=O)Nc3ccc(Cl)cc32)c1C | 8 | 2 |  |  |  |  |  | 75 | 15 | 3 | 62 | 27 |  |  |  | 55 |  |  | 63 | 37
